Test results published in paper PMC4336329 (PLoS ONE, 2015).
Hit rate of the full screen: of about 310,000 compounds, about 14,000 (4.5%) showed an effect of 50% or more. Effects have a minus sign here. Many of the other results were omitted from the sample, so strong results are more common in it than they were.

Target: human ether-à-go-go-related gene (hERG) potassium channel (human, UniProt Q12809)
Test: primary screen, population patch clamp on CHO cells stably expressing hERG; higher = less effect of the substance
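Note: peak tail current of the secondary pulse compared with the same well before compound.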

human ether-à-go-go-related gene (hERG) potassium channel, sequence (Q12809 whole entry, looked up): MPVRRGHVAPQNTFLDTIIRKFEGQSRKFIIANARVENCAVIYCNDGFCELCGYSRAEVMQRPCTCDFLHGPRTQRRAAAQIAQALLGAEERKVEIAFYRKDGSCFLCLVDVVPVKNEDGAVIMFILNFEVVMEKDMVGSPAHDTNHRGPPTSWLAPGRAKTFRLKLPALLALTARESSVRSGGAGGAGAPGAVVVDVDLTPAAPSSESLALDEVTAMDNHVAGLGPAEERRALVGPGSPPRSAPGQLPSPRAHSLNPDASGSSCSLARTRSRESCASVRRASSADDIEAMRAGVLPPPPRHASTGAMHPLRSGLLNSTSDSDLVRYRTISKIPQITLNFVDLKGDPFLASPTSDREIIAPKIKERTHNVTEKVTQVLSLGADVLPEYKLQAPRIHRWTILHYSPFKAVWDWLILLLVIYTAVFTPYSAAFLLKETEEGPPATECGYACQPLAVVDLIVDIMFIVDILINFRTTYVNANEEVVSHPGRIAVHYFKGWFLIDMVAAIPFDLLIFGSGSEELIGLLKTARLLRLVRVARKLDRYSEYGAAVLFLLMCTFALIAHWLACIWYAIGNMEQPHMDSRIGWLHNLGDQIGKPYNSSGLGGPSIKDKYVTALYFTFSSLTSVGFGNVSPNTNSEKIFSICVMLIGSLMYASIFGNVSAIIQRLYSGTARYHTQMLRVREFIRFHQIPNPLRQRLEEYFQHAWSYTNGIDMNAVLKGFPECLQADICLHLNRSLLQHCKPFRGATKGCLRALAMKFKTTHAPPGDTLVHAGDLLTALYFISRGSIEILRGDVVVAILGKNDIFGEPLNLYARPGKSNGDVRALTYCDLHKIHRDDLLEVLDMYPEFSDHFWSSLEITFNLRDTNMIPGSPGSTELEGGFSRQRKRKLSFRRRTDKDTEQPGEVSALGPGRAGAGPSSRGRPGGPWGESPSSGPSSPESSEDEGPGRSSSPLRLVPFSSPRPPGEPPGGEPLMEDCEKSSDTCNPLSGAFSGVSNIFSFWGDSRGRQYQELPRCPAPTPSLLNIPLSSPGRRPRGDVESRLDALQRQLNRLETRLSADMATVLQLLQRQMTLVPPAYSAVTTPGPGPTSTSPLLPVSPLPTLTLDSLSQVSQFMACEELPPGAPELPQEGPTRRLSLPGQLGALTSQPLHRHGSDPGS

Going from `O=C(CCl)N(Cc1cc(=O)[nH]c2ccccc12)c1ccccc1` to `CN(C)CCP(=O)(c1ccccc1)c1ccccc1`, the “hERG current change (%, negative = inhibition) at 10uM” value rises from 0.288% to 13.4%.

Going from `CCOC(=O)c1nn(-c2ccc(C)cc2)c(=O)cc1OCC(=O)Nc1cccc(OC)c1` to `COc1ccc(C(=O)Nc2ccc(C(=O)NCCc3ccc(OC)c(OC)c3)cc2)cc1`, the “hERG current change (%, negative = inhibition) at 10uM” value rises from 1.6% to 30.5%.

First: Cn1cc(CN2CCC(n3nccc3NC(=O)c3ccccc3Cl)CC2)c2ccccc21
Second: COc1ccccc1C(=O)Nc1ccnn1C1CCN(Cc2cn(C)c3ccccc23)CC1
The “hERG current change (%, negative = inhibition) at 10uM” value of the first is higher: -68.6% for the first, -83.6% for the second.

Compared with `Cc1cc(NC(=O)CSc2ccc3nnc(CCNS(=O)(=O)c4ccccc4)n3n2)no1`, `COc1ccc(Cc2noc(CN(C)CCc3ccccc3)n2)cc1OC` is lower in “hERG current change (%, negative = inhibition) at 10uM” value: 15.6% for the first, 7.3% for the second.

Compared with `Nc1c(Cl)cc(-c2csc(N3CCCC3c3nc4cc(Cl)c(Cl)cc4n3CCOCCO)n2)cc1Cl` (centres unmarked), `Cc1cccc(C(=O)N2CCc3cc(-c4nc(NC(=O)CN5CCCC5)sc4C)ccc32)c1` is lower in “hERG current change (%, negative = inhibition) at 10uM” value: -0.601% for the first, -0.886% for the second.

Going from `Cc1cccc(C)c1NC(=O)NNC(=O)c1cc(C(C)(C)C)nn1Cc1ccccc1` to `CN(Cc1ccccc1)C(=O)c1ccccc1NC(=O)c1ccccc1`, the “hERG current change (%, negative = inhibition) at 10uM” value falls from 0.818% to -12.7%.

Compared with `CC1CCC/C(=N\NC(=S)Nc2ccccc2)C1` (centres unmarked), `CCC(C)c1ccc(NC(=S)NC(C)C2CCCO2)cc1` (centres unmarked) is lower in “hERG current change (%, negative = inhibition) at 10uM” value: 7.36% for the first, -6.84% for the second.

First: O=C(Nc1ccc(Nc2ccccc2)cc1)c1c(Cl)cccc1Cl
Second: COc1ccccc1OCc1ccc(C(=O)Nc2ccccc2)cc1
The “hERG current change (%, negative = inhibition) at 10uM” value of the first is higher: 12.3% for the first, 11.1% for the second.

First: Cc1ccc2c(c1)C1CN(C)CCC1N2C(=O)COc1ccc(N(C)C(=O)c2ccccc2)cc1 (centres unmarked)
Second: COc1ccc(OCC(=O)N2c3ccc(C)cc3C3CN(C)CCC32)cc1 (centres unmarked)
The “hERG current change (%, negative = inhibition) at 10uM” value of the first is lower: -11.6% for the first, -5.12% for the second.

Compared with `Cc1ccc2c(c1)C1CN(C)CCC1N2C(=O)CCCN1C(=O)c2cccc3cccc(c23)C1=O` (centres unmarked), `Cc1ccc2c(c1)C1CN(C)CCC1N2C(=O)COc1ccccc1F` (centres unmarked) is higher in “hERG current change (%, negative = inhibition) at 10uM” value: -57.4% for the first, -4.18% for the second.

First: Cc1ccc2c(c1)C1CN(C)CCC1N2C(=O)Cn1nnc(-c2ccccc2F)n1 (centres unmarked)
Second: CC1CCCN(C(=O)Cn2nnc(-c3ccccc3F)n2)C1 (centres unmarked)
The “hERG current change (%, negative = inhibition) at 10uM” value of the first is lower: -60.1% for the first, 13.8% for the second.

Going from `Cc1cc(-n2c(SCc3ccccc3F)nc3n[nH]c(C)c3c2=N)ccc1Cl` to `Cc1cc(=O)oc2c(C)c(OCC(=O)N3CCN(c4ccc(F)cc4)CC3)ccc12`, the “hERG current change (%, negative = inhibition) at 10uM” value falls from 15.8% to -65.9%.

First: COC(=O)c1ccccc1OCCCOc1ccc(C=O)cc1OC
Second: COc1cc(CC(=O)O)ccc1OCc1ccccc1
The “hERG current change (%, negative = inhibition) at 10uM” value of the first is lower: -4.02% for the first, 4.35% for the second.

First: O=C(NCc1ccco1)c1ccc(COc2ccc(Cl)cc2)cc1
Second: COc1ccc(CCN(C)Cc2ccc(C(=O)Nc3ccccc3)cc2)cc1OC
The “hERG current change (%, negative = inhibition) at 10uM” value of the first is higher: 0.911% for the first, -67.3% for the second.

Compared with `CCCN(C(=O)Cc1ccc(S(=O)(=O)N2CCOCC2)s1)c1c(N)n(Cc2ccccc2)c(=O)[nH]c1=O`, `Cc1ccc(CC(=O)N(C)CC(=O)N(CC(C)C)c2c(N)n(CC(C)C)c(=O)[nH]c2=O)cc1C` is lower in “hERG current change (%, negative = inhibition) at 10uM” value: 16.8% for the first, -2.54% for the second.

Compared with `CN(C)c1ccc(C(c2ccc(N(C)C)cc2)c2ccc([N+](=O)[O-])cc2)cc1`, `CCN(CC)c1ccc(CN(C)CCc2ccc(OC)c(OC)c2)cc1` is lower in “hERG current change (%, negative = inhibition) at 10uM” value: 3.74% for the first, -66.1% for the second.

Compared with `Cc1cccc(Sc2nc(-c3ccccc3)ncc2C(=O)O)c1`, `O=C(Nc1cccc(S(=O)(=O)N2CCCC2)c1)c1ccc2ccccc2n1` is higher in “hERG current change (%, negative = inhibition) at 10uM” value: 11.7% for the first, 20.9% for the second.

Compared with `Cc1cc(=O)oc2cc(OCC(=O)N3CCN(c4ccc(F)cc4)CC3)ccc12`, `COc1ccc(N2CCN(C(=O)COc3ccc4c(C)cc(=O)oc4c3)CC2)cc1` is higher in “hERG current change (%, negative = inhibition) at 10uM” value: -53% for the first, -16.5% for the second.

Going from `Cc1cc(=O)oc2cc(OCC(=O)N3CCN(c4ccccc4)CC3)ccc12` to `Cc1cc(=O)oc2c(C)c(OCC(=O)N3CCN(c4ccccc4)CC3)ccc12`, the “hERG current change (%, negative = inhibition) at 10uM” value rises from -36.6% to -24.8%.

First: COc1ccc(N2CCN(C(=O)COc3ccc4c(C)cc(=O)oc4c3C)CC2)cc1
Second: COc1ccc(/C=C/C(=O)NCc2cn(C)nc2C)cc1COc1ccc(Br)cc1
The “hERG current change (%, negative = inhibition) at 10uM” value of the first is higher: 20.6% for the first, 7.33% for the second.

Going from `Cc1ccc(CN2CC(C(=O)N3CC(C)CC(C)C3)CC2=O)cc1` (centres unmarked) to `Cn1cc(C(=O)N2CCCC(Nc3ccc(F)cc3)C2)c2ccccc21` (centres unmarked), the “hERG current change (%, negative = inhibition) at 10uM” value falls from -6.13% to -21.1%.

Compared with `O=C(O)COCc1nc2ccccc2s1`, `CN(Cc1ccccc1)C(=O)c1ccc(NC(=O)C2=CSCCO2)cc1` is higher in “hERG current change (%, negative = inhibition) at 10uM” value: -7.92% for the first, -0.926% for the second.

Going from `Cc1ccc2c(c1)COc1c3ccc(C(=O)NCC4CC4)cc3nn1-2` to `COc1ccc(CCN(C)Cc2ccc(F)cc2F)cc1OC`, the “hERG current change (%, negative = inhibition) at 10uM” value rises from -6.56% to -0.788%.

Going from `CN(Cc1ccccc1)C(=O)c1ccc(NC(=O)c2ccccc2)cc1` to `COc1ccc(CN(CCc2ccccc2)Cc2ccccc2)cc1OC.O=C(O)C(=O)O`, the “hERG current change (%, negative = inhibition) at 10uM” value rises from -59.9% to -9.99%.

First: COc1ccc(CCN(C)Cc2ccncc2)cc1OC
Second: COc1ccc(CCN(C)Cc2ccc(OC)c(OCc3ccccc3)c2)cc1OC
The “hERG current change (%, negative = inhibition) at 10uM” value of the first is higher: -27.2% for the first, -81.6% for the second.

Compared with `COc1cc(CN(CCN(C)C)Cc2ccccc2)ccc1OCc1ccccc1.O=C(O)C(=O)O`, `CCN(Cc1ccccc1)Cc1ccc(OCc2ccccc2)c(OC)c1` is lower in “hERG current change (%, negative = inhibition) at 10uM” value: -31% for the first, -31.2% for the second.

Going from `COc1cc(CN(C)CCc2ccccc2)ccc1OCc1ccccc1` to `COc1ccc(CCN(C)Cc2ccc(OCc3ccccc3)c(OC)c2)cc1OC`, the “hERG current change (%, negative = inhibition) at 10uM” value falls from -72% to -74.3%.

Compared with `O=C(Nc1cccc(S(=O)(=O)N2CCCCC2)c1)Nc1ccc(Cl)cc1Cl`, `O=C(CN1CCCC1c1cccs1)Nc1cccc(S(=O)(=O)N2CCCC2)c1` (centres unmarked) is lower in “hERG current change (%, negative = inhibition) at 10uM” value: 7.77% for the first, -0.843% for the second.
